# Reference: PubChem BioAssay (NCATS)
# Results filed as inconclusive are left out. Values without a mark were called inactive. Activity calls are given as the source filed them. Calls come from the whole dose curve; as a rule, active = well fitted inhibition curve with a large enough effect; inconclusive = small, poorly fitted or top-dose-only effect; inactive = no such curve, though single readings can be large or run the other way.
# Target: N-terminal Xaa-Pro-Lys N-methyltransferase 1 (Homo sapiens) (UniProt Q9BV86)
# Assay: qHTS Assay for Inhibitors of N-terminal methyltransferase 1 (NTMT1): LOPAC validation of the NTMT1 SAHH-coupled ThioGlo3 Assay (AID 1347143);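 note: SAH from peptide methylation measured as thiol fluorescence via SAHH coupling and ThioGlo3; nearly all actives have a fitted effect of over 70% in size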
# Settings: recombinant NTMT1, SAHH-coupled ThioGlo3 fluorescence; series mostly up to 114 µM; activity change, negative = inhibition: at the top concentration
# Outline: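 In this qHTS pilot against the LOPAC set, 125nM NTMT1 met compounds tested at multiple concentrations, and fluorescence was normalized to background.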
# % is set by controls: 0 for no effect and ±100 for the full control effect; potency is the fitted concentration of half-maximal effect.
# N-terminal Xaa-Pro-Lys N-methyltransferase 1 (Homo sapiens), sequence (Q9BV86 whole entry, looked up): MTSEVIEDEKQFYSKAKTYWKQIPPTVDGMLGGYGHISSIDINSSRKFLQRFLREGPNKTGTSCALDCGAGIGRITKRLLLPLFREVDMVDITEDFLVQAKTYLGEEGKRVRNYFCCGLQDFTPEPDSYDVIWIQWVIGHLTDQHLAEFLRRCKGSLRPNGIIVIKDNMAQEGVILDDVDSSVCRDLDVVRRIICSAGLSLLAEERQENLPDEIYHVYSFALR
Structure (SMILES),Potency,"activity change, negative = inhibition [%]"
NC(=O)CI,20 µM (active),–
Cc1cc([C@@H]2CCCN2C)on1,–,-19.3
CCCN1CCC[C@@H](c2cccc(O)c2)C1,–,-12.8
C[C@H](N)Cc1cccc(C(F)(F)F)c1,–,-13.5
CC(C)NP(=O)(NC(C)C)OP(=O)(NC(C)C)NC(C)C,–,-4.54
CC(C)(O)[C@@H]1[C@H]2OC(=O)[C@@H]1[C@]1(O)C[C@H]3O[C@]34C(=O)O[C@H]2[C@]14C (tested in a mixture with another compound),–,-9.34
CCNC(=O)[C@H]1O[C@@H](n2cnc3c(N)ncnc32)[C@H](O)C1O (some centres undefined),–,-10.7
O=C1/C(=C/c2ccccc2)C[C@@]2(O)[C@H]3Cc4ccc(O)c5c4[C@@]2(CCN3CC2CC2)[C@H]1O5,50.1 µM (active),–
O=c1ccc2[nH]cc(C3=CCNCC3)c2[nH]1,56.2 µM (active),–
CC(C)CC(NP(=O)(O)O[C@@H]1O[C@@H](C)[C@H](O)[C@@H](O)[C@H]1O)C(=O)NC(Cc1c[nH]c2ccccc12)C(=O)O (some centres undefined),–,-4.1
O=P(O)(O)C(Cl)(Cl)P(=O)(O)O,–,-10.5
O=[N+]([O-])/C=C/c1ccc2c(c1)OCO2,39.8 µM (active),–
Nc1cc2c(ncn2CCOCP(=O)(O)O)c(=O)[nH]1,–,-26.6
C[N+]1(C)CCC(OC(=O)C(c2ccccc2)c2ccccc2)CC1,63.1 µM (active),–
O=C1C=CC(=O)C=C1,–,-13.1
CCN1C[C@@]2(COC)C3[C@@H](OC)C4[C@H]1C3([C@@H]1C[C@@]3(O)[C@H](OC(=O)c5ccccc5)[C@@H]1[C@]4(OC(C)=O)[C@@H](O)[C@@H]3OC)[C@H](OC)C[C@H]2O,–,-6.62
CN(N=O)c1ccc(O)c(O)c1,35.5 µM (active),–

Structure (SMILES),Potency,"activity change, negative = inhibition [%]"
NCCCP(=O)(O)O,–,-11.7
CN1CC[C@@]2(C)c3cc(O)ccc3N(C)C12 (some centres undefined),44.7 µM (active),–
O=[N+]([O-])c1cc(O)c(O)c([N+](=O)[O-])c1,44.7 µM (active),–
COc1ccc2c(c1O)-c1cccc3c1[C@@H](C2)N(C)CC3,56.2 µM (active),–
CCn1cnc2c(Nc3cccc(Cl)c3)nc(N[C@@H]3CCCC[C@@H]3N)nc21,8.91 µM (active),–
CC(N)[C@H](O)c1ccc(O)c(O)c1 (some centres undefined),50.1 µM (active),–
NC(=O)COc1c(F)cc(SCCNS(=O)(=O)c2ccccc2)cc1F,–,-17.3
CC(C)(C)c1o[nH]c(=O)c1CC(N)C(=O)O (centres undefined),–,-15.7
CCN(CC)c1ncnc2c1ncn2[C@@H]1O[C@H](COP(=O)(O)OP(=O)(O)C(Br)(Br)P(=O)(O)O)[C@@H](O)[C@H]1O,–,-16.4
Nc1ncnc2c1ncn2[C@@H]1O[C@H](COP(=O)(O)CP(=O)(O)OP(=O)(O)O)C(O)[C@H]1O (some centres undefined),–,-15.3
CCCCCCCCCCCCCC(=O)O[C@@H]1[C@@H](C)[C@@]2(O)[C@@H](C=C(CO)C[C@@]3(O)C(=O)C(C)=C[C@@H]23)C2C(C)(C)[C@@]21OC(C)=O (some centres undefined),–,22.1
C[C@]12Cc3cn4c(nc3C=C1CCC1C2CC[C@@]2(C)[C@H]1CC[C@@]2(O)C#N)nc1ccccc14 (some centres undefined),–,-15.7
CC1OC1P(=O)(O)O (centres undefined),–,-2.96
O=S1(=O)N(CCN2CC=C(c3c[nH]c4cc(F)ccc34)CC2)c2cccc3c2N1CCC3,50.1 µM (active),–
NC(=O)c1cc(N2CC2)c([N+](=O)[O-])cc1[N+](=O)[O-],–,-25.6
N#C/C(=C/c1ccc(O)c(O)c1)C(N)=S,44.7 µM (active),–
CCCN1CCc2cc(O)cc3c2[C@H]1Cc1ccc(O)c(O)c1-3,35.5 µM (active),–
